We go through 12 sequences from the supplement of paper PMC6555819.

What all share (assay): PBM binding z-score (relative to random genomic background probes); higher = stronger binding; sequences stand for … in GC…GCGATTGACAGCGTAGAATGAAGG
For assay [1], the system named is FXR:RXRa (NR concentration 270 nM, RXRa partner concentration 90 nM). In outline: (§1)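 Scanned fluorescence from custom Agilent 4×180K protein-binding microarrays was regression-normalized. Binding z-scores use random background probes as reference. Ligand-free nuclear receptor dimers were incubated on the arrays for 1 h and detected with antibodies against each partner (one per run).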

The test system of assay [2] is LXRa:RXRa (NR concentration 270 nM, RXRa partner concentration 90 nM). In outline:
as §1

In assay [3] the test system is LXRa homodimer (NR concentration 270 nM). In outline: as §1
Assay [4] has as its system LXRb:RXRa (NR concentration 270 nM, RXRa partner concentration 90 nM). In outline:
as §1

In assay [5] the test system is LXRb homodimer (NR concentration 270 nM). In outline: as §1
In assay [6] the test system is PPARa:RXRa (NR concentration 270 nM, RXRa partner concentration 90 nM). In outline: as §1
For assay [7], the system named is PPARg:RXRa (NR concentration 180 nM, RXRa partner concentration 90 nM). In outline: as §1
Assay [8] relates to PPARg:RXRa 270nM:90nM, anti-RXR (NR concentration 270 nM, RXRa partner concentration 90 nM). In outline:
as §1

Assay [9] has as its system PPARg:RXRa 30nM:10nM, anti-RXR (NR concentration 30 nM, RXRa partner concentration 10 nM). In outline: as §1
Assay [10] deals with PPARg:RXRa 90nM:30nM, anti-RXR (NR concentration 90 nM, RXRa partner concentration 30 nM). In outline:
as §1

Turning to CCTTACGGGTCACTCCCGGTTATAGCATCGGAGT, the PBM binding z-score in assay [1] came to 4.78; in assay [2] it was 7.33; in [3] it was 2; in [4], 4.66; in assay [5], 0.279; in [6], 4.23. In addition, the PBM binding z-score turned out to be 2.63 in assay [7], 3.52 in assay [8], 0.522 in [9] and 2.33 in assay [10].

For CCGAGTGGGGCAAGGTTACCATAACGCACAGCCA, the PBM binding z-score in [1] was 0.236; in assay [2], 0.965; in assay [3], -0.227; in assay [4], 0.664; in [5], -0.711; in assay [6], 1.78. In addition, the PBM binding z-score in assay [7] was determined as 2.73; in [8], 2.77; in [9] it was 0.815; in assay [10] it was 2.3.

Regarding AGAACGAAGGCAATGAGTTGATAGCACGGGTGGC, the PBM binding z-score in [1] was -0.744; in assay [2] it was -0.976; in assay [3] it was -0.545; in [4], -0.999; in assay [5], -1.01; in assay [6], -0.613. In addition, the PBM binding z-score in assay [7] is 0.809; in assay [8], -0.61; in assay [9] it was -0.619; in assay [10], -0.608.

For the sequence ATCGAAAAGTCGACGAGGTGAGTATACACCGTTT, the PBM binding z-score in assay [1] is 0.048; in [2] it was -0.0396; in assay [3], -0.471; in assay [4], 0.0525; in [5], -0.29; in assay [6], 0.426. The PBM binding z-score is 0.914 in [7], 0.0655 in assay [8], 0.0856 in assay [9] and -0.125 in assay [10].

For TCGAGTAGGTTAGTGGGGGCATTCAGCCAACATA, the PBM binding z-score came to 1.28 in assay [1]; 1.52 in [2]; 0.619 in assay [3]; 3.73 in [4]; 6.59 in assay [5]; 2.68 in assay [6]. Besides, the PBM binding z-score in assay [7] is 2.05; in [8] it was 3.03; in assay [9] it was 1.76; in assay [10], 2.53.

Regarding CATACAGGGTCAGCTAGGCCAAAGTAGGGACGGC, the PBM binding z-score is 4.83 in [1]; 3.04 in assay [2]; 0.0314 in assay [3]; 2.39 in [4]; 0.557 in assay [5]; 4.4 in assay [6]. Further, the PBM binding z-score amounted to 3.32 in assay [7], 3.26 in assay [8], 0.781 in assay [9] and 1.85 in [10].

As to AGAATGAGGTTATTAAGATCCGGGAATTGCGGTC, the PBM binding z-score in [1] was 1.33; in assay [2] it was 2.41; in assay [3] it was -0.0229; in assay [4], 1.24; in assay [5] it was -0.217; in assay [6], 2.49. In addition, the PBM binding z-score in assay [7] is 1.06; in assay [8], 1.15; in assay [9] it was 0.0449; in [10] it was 0.869.

As for GTACCAAGGTGAATAGGTCGTTGAGGAGTAGGCG, the PBM binding z-score was 0.778 in assay [1]; 0.909 in assay [2]; 0.0544 in assay [3]; 0.533 in assay [4]; -0.56 in assay [5]; 2.32 in [6]. Further, the PBM binding z-score in assay [7] was determined as 1.22; in assay [8], 1.67; in assay [9], 0.113; in assay [10], 1.14.

Take ACACACAGGTGATGAAGGTAACTCAGGCTATCAT: the PBM binding z-score is -0.0193 in assay [1]; 0.147 in [2]; 0.256 in assay [3]; -0.0371 in assay [4]; -0.0459 in [5]; 0.299 in [6]. The PBM binding z-score in [7] was determined as 0.913; in assay [8] it was 0.223; in assay [9] it was 0.238; in assay [10] it was 0.167.

For the sequence ACGAGTTGGTCAGCTGAGGTCACACACAATTCGG, the PBM binding z-score in assay [1] is 3.59; in assay [2], 3.08; in assay [3] it was 1.81; in assay [4] it was 3.17; in [5] it was -0.229; in assay [6], 3.6. In addition, the PBM binding z-score in assay [7] was found to be 1.64; in assay [8], 2.17; in assay [9], 0.283; in assay [10], 1.3.

Turning to CGAACTAGGTGAAGGACAGTGAATCTCCGCACGC, the PBM binding z-score in [1] was -0.222; in [2], -0.234; in assay [3], -0.52; in [4], -0.714; in assay [5] it was -1.01; in [6], 2.1. The PBM binding z-score in assay [7] worked out at 3.52; in assay [8], 3.2; in assay [9] it was 0.549; in assay [10] it was 2.14.

Take TGAATGAGGTTATAAAATCAGGGAACGTTGCAAA: the PBM binding z-score in assay [1] is 0.804; in assay [2], 0.908; in [3] it was -0.31; in assay [4] it was 1.02; in [5], 0.05; in assay [6], 2.15. For the same sequence, the PBM binding z-score stood at 0.802 in assay [7], 1.19 in [8], 0.684 in assay [9] and 1.09 in assay [10].
